Source: PubChem BioAssay
In the library only some 19% were active in any assay of this set; here they are far more common.
DT40 TDP1 CPT: growth inhibition of DT40 Tdp1-/-;hTDP1 cells with camptothecin (screen for TDP1 inhibitors) | chicken DT40 Tdp1-/-;hTDP1 cells + 20 nM CPT, ATP luminescence, 48 h | AID 686979 | 12% of 420,000 active | Potency, µM (top dose mostly 46.2 µM), without a hit: at the top dose activity change, negative = growth inhibition, usual class: inhibitors; note: potency is the fitted concentration of half-maximal effect; nearly all actives have a fitted effect of over 55% in size
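Chicken DT40 Tdp1-/- cells complemented with human TDP1, 400 cells/well, exposed to compounds plus 20 nM camptothecin for at least 48 h at 37 C; viability read as ATP content by CellTiter-Glo luminescence.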
DT40 TDP1 no CPT: qHTS for Inhibitors of human tyrosyl-DNA phosphodiesterase 1 (TDP1): qHTS in cells in absence of CPT; Potency, µM (series often up to 46.2 µM), inactives show at the top dose activity change, negative = growth inhibition, hits mostly inhibitors; DT40 Tdp1-/- hTDP1 cells, no CPT, ATP luminescence, 48 h; AID 686978, 2013; 15% of 420,000 active; note: potency is the fitted concentration of half-maximal effect; nearly all actives have a fitted effect of over 55% in size
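Cells were dispensed at 400 per well, compounds added by pin tool, plates incubated ≥48 hr at 37 °C, then CellTiter-Glo added for 30 min at room temperature before luminescence reading. Line: DT40 Tdp1-/- complemented with hTDP1; camptothecin omitted.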
HT1080NT lethal: kills 2HG-producing HT-1080-NT fibrosarcoma cells; AID 686970; HT-1080-NT fibrosarcoma viability, CellTiter-Glo ATP luminescence, 48 h; 1.6% of 360,000 active; Potency, µM (titrated, usually from 46.1 µM), for the others: at the highest dose activity, negative = less viability, actives largely listed as cytotoxic;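 note: NT is the 2HG producing partner of a matched IDH1 knockdown line; potency is the fitted concentration of half-maximal effect; 0% = DMSO-treated cells and -100% = media-only wells without cells; nearly all actives have a fitted effect of over 55% in size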
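Luminescent CellTiter-Glo readout after 48 hours of compound exposure at 37 degrees C defined viability of HT-1080-NT cells. Activity was normalized to DMSO wells and cell-free media wells; concentration-response curves were fitted and assigned curve classes.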
IL1B secr inh: inflammasome signaling inhibition, IL-1 beta readout; AID 743279; THP-1 LPS/ATP IL-1B secretion, AlphaLISA, 16 h; hits give low values; 4.7% of 360,000 active; activity change, % at 57.5 µM; in the data active = activity change below about -50%; inconclusive = mostly about -30% to -49%
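Secreted IL-1B measured by AlphaLISA bead assay after 16 h compound exposure of THP-1 cells; compounds (final up to 57.5 uM) added 1 h before LPS (250 ng/mL) and ATP (1.25 mM) stimulation; lower signal means less secretion.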
HT1080 IDH1KD tx: toxicity to HT-1080 IDH1 knockdown cells (counter line) | HT-1080 IDH1 knockdown viability, ATP luminescence, 48 h | Potency, µM (titrated, usually from 46.1 µM), for inactives: at the highest dose activity, negative = toxicity, usual class: cytotoxic | 2% of 360,000 active | AID 686971;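 note: potency is the fitted concentration of half-maximal effect; 0% = DMSO wells and -100% = cell-free medium wells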
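IDH1KD HT-1080 cells, 750/well, RPMI + 5% FBS; compound pinned after 2 h settling; 48 h, 37 °C; CellTiter-Glo luminescence; % activity normalised to DMSO and no-cell wells; curves fitted, classed by r2 and efficacy.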
An asterisk follows results filed as active; u = inconclusive; x = not tested or not shown; [ ] = dose if it differs, or a comment. Unless noted, calls come from the whole dose curve; as a rule, active = well fitted curve in the direction sought with a large enough effect; inconclusive = small, poorly fitted or top-dose-only effect, or another doubt; inactive = no such curve, though single readings can be large; an effect the other way counts as inactive or inconclusive. Unless noted, % is set by controls: 0 for no effect and ±100 for the full control effect.

SMILES	DT40 TDP1 CPT	DT40 TDP1 no CPT	HT1080NT lethal	IL1B secr inh	HT1080 IDH1KD tx
CC(O)(CS(=O)(=O)Cc1ccc(Cl)cc1)C(=O)Nc1cccc(C(F)(F)F)c1 (stereo unspecified)	-29%	u	u	5	13µM*
CCOC(=O)c1cnc2ccc(OCC)cc2c1N1CCN(c2cccc(Cl)c2)CC1	16µM*	8.2µM*	x	x	x
Cn1c(=O)c2cc(NC(=O)OCCF)ccc2n1Cc1cccc(C(F)(F)F)c1	23µM*	23µM*	20%	-14	4%
O=C(Nc1ccc(F)c(F)c1)c1cnn2c1NC(=C1CC1)C=C2C(F)(F)F	-15%	-15%	x	x	x
CCN(CC)S(=O)(=O)c1ccc(N2CCN(c3cccc(OC)c3)CC2)c([N+](=O)[O-])c1	13µM*	8.2µM*	-3%	-13	u
CCSc1nn(CC(=O)Nc2ccc(C(=O)OC)cc2)c(N)c1S(=O)(=O)c1ccc(C)cc1	16µM*	21µM*	x	x	x
Cc1ccc(NC(=O)c2nc[nH]c2C(=O)N[C@H](C)c2ccccc2)cc1	23µM*	u	-20%	u	-18%
COc1ccc2c3n(nc2c1)CCN=C3c1cc(Cl)c(N)c(Cl)c1	u	16µM*	u	u	u
CC1COc2ccccc2N1C(=O)c1ccc(Cl)cc1 (stereo unspecified)	-7%	-20%	2%	16	6%
CSc1ccc(CNc2ncc(-c3ccccc3)n2C)cc1	u	18µM*	x	x	x
[O-]/[N+](=C/c1ccc(F)cc1)c1ccc(Cl)cc1	16µM*	9.2µM*	2%	7	3%
Cc1coc2cc3oc(=O)c(CC(=O)N4C[C@H]5C[C@@H](C4)c4cccc(=O)n4C5)c(C)c3cc12	-2%	u	-1%	5	7%
CCOC(=O)C1CCN(c2c([N+](=O)[O-])c(C(Cl)Cl)nn2-c2ccccc2)CC1	u	u	4%	-16	17%
O=C(C[n+]1ccc2ccccc2c1)c1ccc(O)c(O)c1	-4%	-24%	x	x	x
CCN1CCN(S(=O)(=O)c2ccc(Cl)c(C(=O)Oc3ccc(CC(=O)OC)cc3)c2)CC1	-17%	-9%	4%	42	-6%
COc1ccc(C)cc1NC(=O)C1CCCN(S(=O)(=O)c2cccnc2)C1 (stereo unspecified)	-22%	-10%	0%	0	0%
COc1ccc(N(CC(=O)Nc2ccc(F)c(F)c2)S(=O)(=O)c2c(C)n[nH]c2C)cc1	-6%	6%	-7%	0	-13%
COc1cc(NC(=O)Cc2ccc(S(=O)(=O)N3CCOCC3)s2)c(OC)cc1Cl	u	21µM*	-4%	12	-15%
CC(NC(=O)Cc1cccs1)c1ccc2c(c1)OCO2 (stereo unspecified)	4%	-17%	4%	0	-15%
Cc1cc(-c2ccc(C)c(S(=O)(=O)N3CCN(C(=O)c4ccco4)CC3)c2)on1	2%	9%	-6%	-15	3%
COc1cccc2c(=O)n(CC(=O)N3CCCCC3)ccc12	-5%	-7%	12%	-12	10%
COc1ccc(-c2nc3ccc(Br)cn3c2Cc2ccsc2)cc1OC	u	u	-18%	1	-19%
COc1ccc(-c2c(-c3ccccc3)n(C)c3ccccc23)cc1	4%	-19%	4%	17	19%
COc1ccccc1N(CC(=O)NC1CCCC1)C(=O)c1oc(C(C)(C)C)cc1C	23µM*	15µM*	-26%	-91*	-19%
COc1ccc(C)cc1NC(=O)CSc1ccc(-c2sc(C)nc2C)nn1	13µM*	u	-1%	u	-13%
SMILES	DT40 TDP1 CPT	DT40 TDP1 no CPT	HT1080NT lethal	IL1B secr inh	HT1080 IDH1KD tx
CCOCCn1c(SCc2ccc(C)cc2)nc2c1c(=O)[nH]c(=O)n2C	13µM*	u	13%	23	0%
CCN(CC)C1CCN(C(=O)c2cnn(-c3ncc4c(n3)-c3ccccc3CCC4)c2COC)C1 (stereo unspecified)	24%[9.04 µM]	-8%	x	x	x
CC(=O)N[C@@H](CCC(N)=O)C(=O)O	4%	-20%	x	x	x
C=CCNC(=S)N1CCN(c2ncc(C(F)(F)F)cc2Cl)CC1	u	u	-9%	-67*	-11%
COc1ccc(CNC(=O)c2cc(-c3cc(C)ccc3O)n[nH]2)cc1	u	u	0%	-14	13%
O=c1c2c3c(sc2n(Cc2ccccc2F)c(=O)n1-c1ccc(Cl)cc1)CCCC3	-8%	4%	x	x	x
COc1ccc(NC(=O)c2cc(Br)c(Br)s2)cn1	0%	u	-10%	-53*	-12%
O=C(CSc1nc2ccccc2s1)NCCCN1CCOCC1	4%	9%	0%	21	54%
COc1cc(C)c(CN2CCC(n3nccc3NC(=O)C3CCOC3)CC2)cc1C (stereo unspecified)	-2%	8%	9%	1	12%
CCOC(=O)C1=C(N)c2ccccc2CC1C1CCCC1 (stereo unspecified)	26µM*	u	0%	-8	-1%
COc1ccc(N(C(=O)COc2cccc(C)c2)S(=O)(=O)c2ccc(C)cc2)cc1	18µM*	-28%	-11%	16	-9%
CCCCn1cc(S(=O)(=O)c2ccc(OC)cc2)c(=O)c2cc(F)c(N3CCCC3)cc21	12µM*	10µM*	x	x	x
CCOC(=O)c1sc(=S)n(-c2cc(F)ccc2F)c1N	u	-28%	-1%	-18	u
O=c1c2ccccc2nc(-c2ccc(Cl)cc2)n1CCCOc1ccccc1F	-4%	-1%	x	x	x
CCOc1ccc2nc(NC(=O)c3ccc(OCC4CCCO4)cc3)sc2c1 (stereo unspecified)	4.1µM*	5.8µM*	u	-19	u
CC(C)(C)c1ccc(Oc2nc3ccccn3c(=O)c2/C=C(\C#N)c2nc3ccccc3[nH]2)cc1	2%	-3%	x	x	x
COc1ccc(N(C(=O)c2ccccc2OC(C)=O)C(C)C2CC2)cc1 (stereo unspecified)	u	u	-8%	10	6%
CN(Cc1ccccc1)C(=O)c1[nH]cnc1C(=O)NC1CCN(C(=O)OC(C)(C)C)CC1	21µM*	u	0%	15	2%
COc1ccc2oc(=O)c(C(=O)Nc3cccc(C(=O)O)c3)cc2c1	-15%	-10%	x	x	x
CC(=O)c1cc(-c2ccccc2)n(CC(=O)Nc2cccc(C)c2C)c1C	7%	-2%	-1%	10	1%
O=C1OC[C@@H]2CCCN2C(=O)[C@@H](CC(=O)N(CCO)Cc2ccccc2)C/C=C\C[C@H]1Cc1ccc(F)cc1	u	15µM*	-8%	-17	-10%
CCN(Cc1ccccc1)c1ccc(/C=C/c2ccnc3ccccc23)cc1	u	11µM*	x	x	x
